Data published in PubChem BioAssay (Tox21).
Records with an inconclusive call do not appear. Where a call stands in place of a potency, no number is given. A number with no mark means an inactive call. Active and inactive are the calls of the source. Unless noted, the call rests on the fitted dose curve; in most records, active means well fitted curve in the direction sought with a large enough effect in the repeat runs; inconclusive means weak or mixed curves; inactive means no such curve, though single readings can be large; an effect the other way counts as inactive or inconclusive.

Key:
[1] = qHTS assay to identify aromatase inhibitors - cell viability counter screen (AID 743084);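 further: cells stimulated with testosterone during compound exposure; nearly all actives have a fitted effect of over 55% in size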
[2] = qHTS assay to identify small molecule that activate the aryl hydrocarbon receptor (AhR) signaling pathway - cell viability counter screen (AID 743086); further: nearly all actives have a fitted effect of over 45% in size; further: potency means the concentration at half of the fitted maximal effect
Outline: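 HepG2-AhR-luc (HG2L7.5c1) cells, 4000/well, were preincubated 5 h at 37C, exposed to compound in qHTS format for 24 hr at 37C, then given CellTiter-Fluor for 30 min; viability was read as fluorescence in the reporter wells.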

[3] = target: Peroxisome proliferator-activated receptor gamma (Homo sapiens) (UniProt P37231); assay: qHTS assay to identify small molecule agonists of the peroxisome proliferator-activated receptor gamma (PPARg) signaling pathway (AID 743094; active means well fitted activation curve with a large enough effect in the signal ratio in the repeat runs, not every such curve was filed as active; the % refers to the signal ratio)
Outline: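 Cell-based bla reporter, HEK293H background, PPARg-driven UAS. Pre-incubation 5 h, 37C, 5% CO2. Compound 17 h, 37C. Substrate 1 h RT; fluorescence.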

[4] = target: Peroxisome proliferator-activated receptor gamma (Homo sapiens) (UniProt P37231); assay: qHTS assay to identify small molecule antagonists of the peroxisome proliferator-activated receptor gamma (PPARg) signaling pathway (AID 743191; calls by dose curve; further: series mostly up to about 63 µM; nearly all actives have a fitted effect of over 30% in size)
Outline: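 GeneBLAzer PPARg UAS-bla HEK293H cells carrying a UAS-driven beta-lactamase reporter were plated at 3000 cells/well, preincubated 5 h at 37C, then given compound for 17 h at 37C; LiveBLAzer B/G FRET substrate was read after 1 h at room temperature.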

[5] = qHTS assay to identify small molecule antagonists of the peroxisome proliferator-activated receptor gamma (PPARg) signaling pathway - cell viability counter screen (AID 743194); further: nearly all actives have a fitted effect of over 55% in size
Outline: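 PPARg-UAS-bla HEK293H cells were plated, rested 5 h at 37 C, then treated with compounds plus rosiglitazone (50 nM final) for 17 h at 37 C; viability was then read by CellTiter-Glo luminescence after 30 min at room temperature.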

[6] = qHTS assay for small molecule agonists of the antioxidant response element (ARE) signaling pathway (AID 743202; active means well fitted activation curve with a large enough effect in the signal ratio in the repeat runs, not every such curve was filed as active; the % refers to the signal ratio)
Outline: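 Following a 16 h, 37 C exposure of reporter HepG2 cells (ARE-driven beta-lactamase, 2,000 cells/well) to compounds, FRET substrate was applied for 2 h at room temperature and fluorescence intensity recorded.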

[7] = qHTS assay for small molecule agonists of the antioxidant response element (ARE) signaling pathway - cell viability counter screen (AID 743203; calls by dose curve; further: nearly all actives have a fitted effect of over 55% in size)
Outline: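 Measured in the same wells as the beta-lactamase ARE reporter, this read-out is CellTiter-Glo luminescence from HepG2 ARE-bla cells given compounds for 16 hrs.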

[8] = qHTS assay for small molecule activators of the heat shock response signaling pathway - cell viability counter screen (AID 743209); further: nearly all actives have a fitted effect of over 50% in size
Outline: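 Same-well multiplex: after 2.5 h room-temperature incubation with LiveBLAzer B/G substrate and fluorescence reading, CellTiter-Glo reagent was added to HSE-bla HeLa cells that had received compound for 5 h at 37 C; luminescence read after 30 min.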

[9] = qHTS assay for small molecule activators of the heat shock response signaling pathway (AID 743210; active means well fitted activation curve with a large enough effect in the signal ratio in the repeat runs, with a control signal flat, not every such curve was filed as active; the % refers to the signal ratio; further: series mostly up to about 63 µM)
Outline: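 Heat shock element–beta-lactamase HeLa reporter cells; qHTS with compounds for 5 h at 37 C; detection by FRET substrate fluorescence after 2.5 h at RT.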

[10] = target: Aryl hydrocarbon receptor (Homo sapiens) (UniProt P35869); assay: qHTS assay to identify small molecule that activate the aryl hydrocarbon receptor (AhR) signaling pathway (AID 743085);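 further: HG2L7.5c1 human HepG2 liver cells with stably integrated DRE-driven firefly reporter; series mostly up to about 70 µM; nearly all actives have a fitted effect of over 15% in size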
Outline: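 Stably transfected human liver carcinoma cells (HG2L7.5c1; 20 DRE-firefly luciferase) were incubated 5 h, dosed, and kept 24 h at 37C. Agonism was scored from increased luciferase luminescence.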

Chain of Aryl hydrocarbon receptor (Homo sapiens) (P35869 whole entry, looked up): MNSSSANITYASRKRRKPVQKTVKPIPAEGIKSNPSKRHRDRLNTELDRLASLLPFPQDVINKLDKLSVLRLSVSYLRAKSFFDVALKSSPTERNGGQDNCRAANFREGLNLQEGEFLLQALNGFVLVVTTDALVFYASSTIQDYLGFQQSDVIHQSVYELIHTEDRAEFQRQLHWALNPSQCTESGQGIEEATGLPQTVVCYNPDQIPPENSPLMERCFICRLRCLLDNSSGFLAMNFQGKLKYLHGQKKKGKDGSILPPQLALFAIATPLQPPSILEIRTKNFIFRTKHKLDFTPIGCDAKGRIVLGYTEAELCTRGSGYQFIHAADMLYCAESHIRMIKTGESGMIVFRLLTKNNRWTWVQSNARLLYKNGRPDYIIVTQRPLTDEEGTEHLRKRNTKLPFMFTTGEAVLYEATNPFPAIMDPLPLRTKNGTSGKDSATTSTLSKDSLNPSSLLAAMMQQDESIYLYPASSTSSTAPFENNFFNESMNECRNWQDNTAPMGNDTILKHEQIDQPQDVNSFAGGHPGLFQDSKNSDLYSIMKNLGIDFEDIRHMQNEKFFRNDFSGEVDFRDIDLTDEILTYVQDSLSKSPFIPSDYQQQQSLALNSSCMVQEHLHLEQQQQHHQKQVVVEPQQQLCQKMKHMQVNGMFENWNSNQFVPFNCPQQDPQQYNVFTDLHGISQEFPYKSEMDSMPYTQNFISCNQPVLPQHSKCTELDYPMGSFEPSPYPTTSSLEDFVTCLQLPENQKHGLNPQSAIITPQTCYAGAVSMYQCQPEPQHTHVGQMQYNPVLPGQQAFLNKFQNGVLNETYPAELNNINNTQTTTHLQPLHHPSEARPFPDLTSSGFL
Chain of Peroxisome proliferator-activated receptor gamma (Homo sapiens) (P37231 whole entry, looked up): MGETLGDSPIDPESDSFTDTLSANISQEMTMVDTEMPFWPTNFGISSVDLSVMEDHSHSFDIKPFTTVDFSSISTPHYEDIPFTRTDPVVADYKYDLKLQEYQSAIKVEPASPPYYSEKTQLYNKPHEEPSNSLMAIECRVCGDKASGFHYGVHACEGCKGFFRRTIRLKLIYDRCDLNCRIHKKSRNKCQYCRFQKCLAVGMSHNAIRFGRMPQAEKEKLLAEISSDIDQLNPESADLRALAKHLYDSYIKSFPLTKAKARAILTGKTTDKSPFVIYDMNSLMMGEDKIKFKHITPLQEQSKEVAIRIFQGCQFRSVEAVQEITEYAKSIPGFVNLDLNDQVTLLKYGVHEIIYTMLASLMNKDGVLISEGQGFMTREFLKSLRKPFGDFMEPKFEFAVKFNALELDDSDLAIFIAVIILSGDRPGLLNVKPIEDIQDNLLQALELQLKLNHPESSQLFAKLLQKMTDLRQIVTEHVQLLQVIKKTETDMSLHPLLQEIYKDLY

With O=Cc1ccc(Cl)c(Cl)c1 the Potency [1] was “inactive”, the Potency [2] was “inactive” and the outcome [3] was “inactive”. The Potency [4] was “inactive”, the outcome [5] was “inactive” and the Potency [6] was “inactive”. For the same compound, the outcome [7] was “inactive”, the outcome [8] was “inactive” and the outcome [9] was “inactive”.

With COCCOC(=O)C1=C(C)NC(C)=C(C(=O)OC(C)C)C1c1cccc([N+](=O)[O-])c1 (centres undefined) the Potency [1] was “inactive”, the Potency [2] was “inactive” and the outcome [3] was “inactive”. The Potency [4] was “inactive”, the outcome [5] was “inactive” and the outcome [7] was “inactive”. For the same compound, the outcome [8] was “inactive” and the outcome [9] was “inactive”.

For C#CC(C)N(C)C(=O)Nc1ccc(Cl)cc1 (centres undefined), the Potency [1] was “inactive”, the Potency [2] was “inactive” and the outcome [3] was “inactive”. The Potency [4] was “inactive”, the Potency [6] was “inactive” and the outcome [7] was “inactive”. For the same compound, the outcome [8] was “inactive” and the outcome [9] was “inactive”.

With O=C(/N=N/C(=O)OCc1ccccc1)OCc1ccccc1 the Potency [1] was “inactive”, the Potency [2] was “inactive” and the outcome [3] was “inactive”. For the same compound, the outcome [5] was “inactive”, the Potency [6] was “inactive” and the outcome [7] was “inactive”. For the same compound, the outcome [8] was “inactive”.

With N[C@@H](CCC(=O)N[C@@H](CS)C(=O)NCC(=O)O)C(=O)O the Potency [1] was “inactive”, the Potency [10] was “inactive” and the Potency [2] was “inactive”. The outcome [5] was “inactive”, the Potency [6] was “inactive” and the outcome [8] was “inactive”. For the same compound, the outcome [9] was “inactive”.

For O=C(NCCN1CCOCC1)c1ccc(Cl)cc1, the Potency [1] was “inactive”, the Potency [2] was “inactive” and the outcome [3] was “inactive”. For the same compound, the Potency [4] was “inactive”, the outcome [5] was “inactive” and the Potency [6] was “inactive”. The outcome [7] was “inactive”, the outcome [8] was “inactive” and the outcome [9] was “inactive”.

With CC(C)c1ccc2cc(C(C)C)ccc2c1 the Potency [1] was “inactive”, the Potency [2] was “inactive” and the outcome [3] was “inactive”. For the same compound, the outcome [5] was “inactive”, the Potency [6] was “inactive” and the outcome [7] was “inactive”. For the same compound, the outcome [8] was “inactive” and the outcome [9] was “inactive”.

For CC(C)CC(=O)O, the Potency [1] was “inactive”, the Potency [2] was “inactive” and the outcome [3] was “inactive”. For the same compound, the outcome [5] was “inactive”, the outcome [7] was “inactive” and the outcome [8] was “inactive”. The outcome [9] was “inactive”.

For C[C@@H]1O[C@@H](O[C@@H]2[C@@H](O)[C@H](OCCc3ccc(O)c(O)c3)O[C@H](CO[C@@H]3O[C@H](CO)[C@@H](O)[C@H](O)[C@H]3O)[C@H]2OC(=O)/C=C/c2ccc(O)c(O)c2)[C@H](O)[C@H](O)[C@H]1O, the Potency [1] was “inactive”, the Potency [2] was “inactive” and the outcome [3] was “inactive”. The Potency [4] was “inactive”, the outcome [5] was “inactive” and the outcome [7] was “inactive”. For the same compound, the outcome [8] was “inactive”.

With O=C(CCNNC(=O)c1ccncc1)NCc1ccccc1 the Potency [1] was “inactive”, the Potency [2] was “inactive” and the outcome [5] was “inactive”. For the same compound, the Potency [6] was “inactive”, the outcome [7] was “inactive” and the outcome [8] was “inactive”. For the same compound, the outcome [9] was “inactive”.

For CC(C(=O)O)c1ccc2c(c1)CC(=O)c1ccccc1S2 (centres undefined), the Potency [1] was “inactive”, the Potency [10] was “inactive” and the Potency [2] was “inactive”. The outcome [5] was “inactive”, the Potency [6] was “inactive” and the outcome [8] was “inactive”. The outcome [9] was “inactive”.

For CCCCOC(=O)c1ccccc1, the Potency [1] was “inactive”, the Potency [2] was “inactive” and the outcome [3] was “inactive”. For the same compound, the Potency [4] was “inactive”, the outcome [5] was “inactive” and the Potency [6] was “inactive”. The outcome [7] was “inactive” and the outcome [8] was “inactive”.

In the case of O=C1c2ccccc2C(=O)N1CCl, the Potency [1] was “inactive”, the Potency [2] was “inactive” and the outcome [3] was “inactive”. The Potency [4] was “inactive”, the outcome [5] was “inactive” and the Potency [6] was “inactive”. The outcome [7] was “inactive”, the outcome [8] was “inactive” and the outcome [9] was “inactive”.

In the case of NCCN1CCOCC1, the Potency [1] was “inactive”, the Potency [10] was “inactive” and the Potency [2] was “inactive”. The outcome [5] was “inactive”, the Potency [6] was “inactive” and the outcome [7] was “inactive”. For the same compound, the outcome [8] was “inactive” and the outcome [9] was “inactive”.

For CC(C)NCC(O)COc1cccc2[nH]ccc12 (centres undefined), the Potency [1] was “inactive”, the Potency [2] was “inactive” and the outcome [3] was “inactive”. For the same compound, the outcome [5] was “inactive”, the Potency [6] was “inactive” and the outcome [7] was “inactive”. For the same compound, the outcome [8] was “inactive” and the outcome [9] was “inactive”.

For CCOc1cc([N+](=O)[O-])c(OCC)cc1N1CCOCC1, the Potency [1] was “inactive”, the Potency [10] was “inactive” and the outcome [3] was “inactive”. The outcome [5] was “inactive”, the Potency [6] was “inactive” and the outcome [7] was “inactive”. For the same compound, the outcome [8] was “inactive” and the outcome [9] was “inactive”.

With COC(=O)[C@@H]1[C@H]2C[C@H]3c4[nH]c5ccccc5c4CCN3C[C@@H]2CC[C@@H]1O the Potency [1] was “inactive”, the Potency [2] was “inactive” and the outcome [3] was “inactive”. For the same compound, the outcome [5] was “inactive”, the Potency [6] was “inactive” and the outcome [8] was “inactive”. The outcome [9] was “inactive”.

For C[C@@H](O)[C@H]1C(=O)N2C(C(=O)O)=C(SCCN=CN)C[C@H]12, the Potency [1] was “inactive”, the Potency [2] was “inactive” and the outcome [3] was “inactive”. The Potency [4] was “inactive”, the outcome [5] was “inactive” and the Potency [6] was “inactive”. For the same compound, the outcome [9] was “inactive”.

In the case of O=C1c2cccc3c2[C@H](CCC3)CN1[C@@H]1CN2CCC1CC2, the Potency [1] was “inactive”, the Potency [10] was “inactive” and the outcome [3] was “inactive”. The outcome [5] was “inactive”, the Potency [6] was “inactive” and the outcome [7] was “inactive”. The outcome [8] was “inactive” and the outcome [9] was “inactive”.

With CCCCCCN the Potency [1] was “inactive”, the Potency [10] was “inactive” and the Potency [2] was “inactive”. For the same compound, the outcome [5] was “inactive”, the outcome [7] was “inactive” and the outcome [8] was “inactive”.

In the case of O=C(CCN1CCN(CCO)CC1)N1c2ccccc2Sc2ccc(C(F)(F)F)cc21, the Potency [10] was “inactive”, the Potency [2] was 21.1 µM (active) and the outcome [3] was “inactive”. For the same compound, the Potency [4] was “inactive”, the outcome [5] was “inactive” and the outcome [7] was “inactive”. The outcome [8] was “inactive”.

For NS(=O)(=O)c1cc2c(cc1Cl)CN(C1CCCCC1)C2=O, the Potency [4] was “inactive”, the outcome [5] was “inactive” and the Potency [6] was “inactive”. For the same compound, the outcome [7] was “inactive”, the outcome [8] was “inactive” and the outcome [9] was “inactive”.

In the case of Cc1ccccc1C(=O)Nc1ccc(C(=O)N2CCCC(N(C)C)c3ccccc32)cc1 (centres undefined), the outcome [5] was “inactive”, the outcome [7] was “inactive” and the outcome [8] was “inactive”. The outcome [9] was “inactive”.

In the case of CCn1ccc(NS(=O)(=O)c2ccc(N)cc2)nc1=O, the outcome [5] was “inactive”, the outcome [7] was “inactive” and the outcome [8] was “inactive”. The outcome [9] was “inactive”.

For COc1cc2c(cc1OC)C(=O)CC2, the Potency [4] was “inactive”, the outcome [5] was “inactive” and the outcome [7] was “inactive”. For the same compound, the outcome [8] was “inactive”.

For Brc1ccc(-c2ccccc2)cc1, the Potency [10] was “inactive”, the Potency [2] was “inactive” and the outcome [5] was “inactive”. For the same compound, the Potency [6] was “inactive”, the outcome [8] was “inactive” and the outcome [9] was “inactive”.
